Laboratory results: PubChem BioAssay (EPA / NIEHS)
Activity calls are given as the source filed them. How the source made its calls: active means hit-call score of the fitted dose curve at least 0.9, where 1 is the maximum; inactive means score below 0.9.

Assays:
[1] = APR_HepG2_CellCycleArrest_1hr: Apredica 1-hour HepG2 Assay for Cell Cycle Arrest (AID 2282666); settings: high-content imaging, actives raise or lower the signal
Outline: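 HepG2 cells exposed for 1 h to 0.39–200 uM compound (0.5% DMSO). Fixed, Hoechst-stained nuclei imaged by ArrayScan; DNA content quantified by Cell Cycle analysis; bidirectional fit against DMSO.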

[2] = APR_HepG2_CellLoss_1hr: Apredica 1-hour HepG2 Assay for Cell Loss (AID 2282668); settings: high-content imaging;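 further: curves fitted both ways against DMSO so gain or loss of cells counts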
Outline: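 HepG2 cells were treated for 1 h with compound at 0.39–200 uM, in duplicate, in 0.5% DMSO. After formaldehyde fixation, Hoechst 33342-stained nuclei were imaged on an ArrayScan to count cells. Data were fitted bidirectionally versus DMSO.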

[3] = APR_HepG2_MicrotubuleCSK_1hr: Apredica 1-hour HepG2 Assay for Microtubule CSK Stabilty (AID 2282669); settings: HepG2 microtubule cytoskeleton imaging, actives raise or lower the signal
Outline: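 HepG2 cells exposed 1 h to 0.39–200 uM compound (0.5% DMSO, duplicates), then formaldehyde-fixed, permeabilized and immunostained for alpha-tubulin with Hoechst nuclei. Imaged by ArrayScan high-content analysis; bidirectional fit versus DMSO.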

[4] = APR_HepG2_NuclearSize_1hr: Apredica 1-hour HepG2 Assay for Nuclear Size (AID 2282670); settings: high-content imaging, actives raise or lower the signal
Outline: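 HepG2 cells dosed 1 hr with 0.39–200 uM compound (0.5% DMSO), formaldehyde-fixed, Hoechst 33342-stained and imaged at 20x; nuclear diameter from nuclear stain, fitted bidirectionally against DMSO.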

[5] = APR_HepG2_MitoticArrest_1hr: Apredica 1-hour HepG2 Assay for Mitotic Arrest (AID 2282672); settings: high-content imaging, actives raise or lower the signal
Outline: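 HepG2 cells exposed 1 hr to compounds at 0.39–200 uM (0.5% v/v DMSO final), then fixed in 3.7% formaldehyde and immunostained for phospho-histone H3 with Hoechst 33342. Mitotic arrest scored by automated fluorescence imaging, fitted bidirectionally versus DMSO.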

[6] = APR_HepG2_MitoMass_1hr: Apredica 1-hour HepG2 Assay for Mitochondrial Mass (AID 2282674); settings: high-content imaging, actives raise or lower the signal
Outline: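 HepG2 cells dosed 1 hr with 0.39-200 uM compound (0.5% DMSO), duplicate wells. Mitochondria stained with 250 nM MitoTracker Red CMXRos for 30 min before formaldehyde fixation, imaged at 20x by ArrayScan; bidirectional fit versus DMSO.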

[7] = APR_HepG2_CellCycleArrest_24hr: Apredica 24-hour HepG2 Assay for Cell Cycle Arrest (AID 2282905); settings: imaging, actives raise or lower the signal;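 further: cell cycle arrest scored as ratio of 2N to 4N nuclear DNA content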
Outline: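 HepG2 cells were exposed to compounds at 0.39–200 uM (ten concentrations, duplicate) in 0.5% v/v DMSO for 24 hr. After formaldehyde fixation and Triton permeabilization, Hoechst 33342-stained nuclei were imaged at 20x; DNA content was quantified, with bidirectional fitting against DMSO.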

[8] = APR_HepG2_StressKinase_1hr: Apredica 1-hour HepG2 Assay for Stress Kinase (AID 2282906); settings: HepG2 stress kinase (phospho-c-Jun) imaging, actives raise or lower the signal
Outline: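 HepG2 cells dosed 0.39-200 uM (0.5% DMSO) for 1 h, then formaldehyde-fixed. Stress kinase read by phospho-c-Jun immunofluorescence using high-content imaging; bidirectional fit vs DMSO.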

[9] = APR_HepG2_NuclearSize_24hr: Apredica 24-hour HepG2 Assay for Nuclear Size (AID 2282907); settings: high-content imaging, actives raise or lower the signal
Outline: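 HepG2 human liver cells were exposed for 24 hr to compounds at 0.39–200 uM (ten concentrations, duplicate) in 0.5% v/v DMSO. They were then formaldehyde-fixed, Triton-permeabilized and Hoechst 33342-stained, and nuclear diameter was imaged at 20x. Bidirectional fits were made against DMSO.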

[10] = APR_HepG2_CellLoss_24hr: Apredica 24-hour HepG2 Assay for Cell Loss (AID 2282908); settings: high-content imaging
Outline: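 Compounds were tested at 0.39–200 uM in duplicate with 0.5% v/v DMSO final. Cells were then fixed in 3.7% formaldehyde, Hoechst 33342 nuclei were imaged at 20x by HCS, and cell number was fitted bidirectionally against DMSO.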

[11] = APR_HepG2_MitoticArrest_24hr: Apredica 24-hour HepG2 Assay for Mitotic Arrest (AID 2282910); settings: high-content imaging, actives raise or lower the signal
Outline: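 HepG2 human liver cells were exposed to compounds at 0.39–200 uM (10 concentrations, duplicate) in 0.5% v/v DMSO for 24 hr, then fixed and immunostained for phospho-histone H3 with Hoechst 33342. Mitotic arrest came from HCS fluorescent imaging, fitted bidirectionally against DMSO.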

[12] = APR_HepG2_MitoMembPot_24hr: Apredica 24-hour HepG2 Assay for Mitochondrial Membrane Potential (AID 2282911); settings: imaging, actives raise or lower the signal
Outline: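 Mitochondrial dye uptake (MitoTracker Red CMXRos, 250 nM, 30 min pre-fixation) in HepG2 after 24 hr compound exposure, 0.39–200 uM; ArrayScan images at 20x, activity fitted in both directions relative to DMSO.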

[13] = APR_HepG2_MitoMass_24hr: Apredica 24-hour HepG2 Assay for Mitochondrial Mass (AID 2282912); settings: high-content imaging, actives raise or lower the signal
Outline: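 Human HepG2 liver cells were exposed for 24 hr to compounds at 0.39–200 uM (duplicates, 0.5% v/v DMSO final). They were stained live with 250 nM MitoTracker Red CMXRos for 30 min, fixed in 3.7% formaldehyde, and imaged by HCS fluorescence; signals were fitted bidirectionally against DMSO.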

[14] = APR_HepG2_p53Act_24hr: Apredica 24-hour HepG2 Assay for p53 Activation (AID 2282913); settings: high-content imaging, actives raise or lower the signal;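 further: p53 protein immunofluorescence averaged per cell in HepG2 with Hoechst nuclei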
Outline: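 Following 24 hr dosing of HepG2 at 0.39–200 uM, the cells undergo formaldehyde fixation, Triton permeabilization and multiplexed antibody labeling that includes p53 (Cy5). Signal from the imaging is referenced to DMSO solvent controls.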

[15] = APR_HepG2_CellCycleArrest_72hr: Apredica 72-hour HepG2 Assay for Cell Cycle Arrest (AID 2282914); settings: high-content imaging, actives raise or lower the signal
Outline: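 Using multiplexed high-content imaging, HepG2 nuclei stained with Hoechst 33342 (2 ug/mL) were analysed for DNA content after fixation and permeabilization. Treatment lasted 72 hr across 0.39–200 uM in duplicate with final DMSO 0.5% v/v; DMSO served as negative control.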

[16] = APR_HepG2_CellLoss_72hr: Apredica 72-hour HepG2 Assay for Cell Loss (AID 2282915); settings: high-content imaging
Outline: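 HepG2 cells were exposed for 72 hr to compounds at 0.39–200 uM (ten concentrations, duplicate) in 0.5% v/v final DMSO. Nuclei were stained with Hoechst 33342 after 3.7% formaldehyde fixation, imaged at 20x, and counted; fits bidirectional versus DMSO.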

[17] = APR_HepG2_MitoMembPot_1hr: Apredica 1-hour HepG2 Assay for Mitochondrial Membrane Potential (AID 2282675); settings: imaging, actives raise or lower the signal
Outline: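 HepG2 cells dosed 1 hour with 0.39–200 uM compound in duplicate, 0.5% DMSO final. MitoTracker Red CMXRos (250 nM, 30 min) loaded before formaldehyde fixation; fluorescence quantified by high-content imaging, bidirectional fitting versus DMSO.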

[18] = APR_HepG2_P-H2AX_1hr: Apredica 1-hour HepG2 Assay for H2AX Phosphorylation (AID 2282673); settings: high-content imaging, actives raise or lower the signal
Outline: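 HepG2 dosed 1 hr at 0.39-200 uM (0.5% DMSO final), duplicate. Fixed in 3.7% formaldehyde, Triton permeabilized, immunostained for phospho-histone H2A.x (1:200) with Hoechst 33342; ArrayScan 20x imaging, bidirectional fit vs DMSO.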

[19] = APR_HepG2_p53Act_1hr: Apredica 1-hour HepG2 Assay for p53 Activation (AID 2282671); settings: high-content imaging, actives raise or lower the signal
Outline: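 HepG2 cells treated 1 h with compound at 0.39–200 uM (10 concentrations, duplicate) in 0.5% DMSO. Formaldehyde-fixed, permeabilised cells immunostained for p53 with Hoechst 33342; high-content imaging, bidirectional fit versus DMSO.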

| SMILES | outcome [1] | outcome [2] | outcome [3] | outcome [4] | outcome [5] | outcome [6] | outcome [7] | outcome [8] | outcome [9] | outcome [10] | outcome [11] | outcome [12] | outcome [13] | outcome [14] | outcome [15] | outcome [16] | AC50 [16] | outcome [17] | outcome [18] | outcome [19] |
| --- | --- | --- | --- | --- | --- | --- | --- | --- | --- | --- | --- | --- | --- | --- | --- | --- | --- | --- | --- | --- |
| O=c1ccc(=O)[nH][nH]1 | inactive | inactive | inactive | inactive | inactive | inactive | inactive | inactive | inactive | inactive | inactive | inactive | inactive | inactive | inactive | inactive |  |  |  |  |
| CSc1nnc(C(C)(C)C)c(=O)n1N | inactive | inactive | inactive | inactive | inactive | inactive | inactive | inactive | inactive | inactive | inactive |  | inactive | inactive | inactive | inactive |  |  |  |  |
| COc1ccc(C(=CC(=O)N2CCOCC2)c2ccc(Cl)cc2)cc1OC | inactive | inactive | inactive | inactive |  | inactive | inactive | inactive | inactive | inactive | inactive |  | inactive | inactive | inactive |  | 31.1 µM (active) |  |  |  |
| CNC(=O)ON=C(C)SC | inactive | inactive | inactive | inactive |  | inactive | inactive | inactive | inactive | inactive | inactive |  | inactive | inactive | inactive | inactive |  | inactive |  |  |
| CCOP(=S)(OCC)Oc1cc(C)nc(C(C)C)n1 | inactive | inactive | inactive | inactive | inactive | inactive | inactive | inactive | inactive | inactive | inactive |  | inactive | inactive | inactive | inactive |  |  | inactive |  |
| CCC(=NOC/C=C/Cl)C1=C(O)CC(C2CCOCC2)CC1=O (configuration not stated) | inactive | inactive | inactive | inactive |  | inactive | inactive | inactive | inactive | inactive | inactive | inactive | inactive | inactive | inactive | inactive |  |  |  | inactive |
| CCOC(=O)COc1cc(-c2nn(C)c(OC(F)F)c2Cl)c(F)cc1Cl | inactive | inactive | inactive | inactive |  | inactive | inactive | inactive | inactive | inactive | inactive |  | inactive | inactive | inactive | inactive |  | inactive | inactive |  |
| Nc1c(Cl)cc([N+](=O)[O-])cc1Cl | inactive | inactive | inactive | inactive |  | inactive | inactive | inactive | inactive | inactive | inactive |  | inactive |  | inactive |  | 95.3 µM (active) |  | inactive |  |
